Measurements taken from PMC4336329 (PLoS ONE, 2015).
The campaign covered roughly 310,000 compounds. About 14,000 (4.5%) showed an effect of 50% or more. The effect is printed as a negative number. The sample holds strong results, similar compounds and a random draw of the others, so the mix is not that of the screen.

Target: human ether-à-go-go-related gene (hERG) potassium channel (human, UniProt Q12809)
Test: primary screen, population patch clamp on CHO cells stably expressing hERG; higher = less effect of the substance
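Also: peak tail current of the secondary pulse compared with the same well before compound.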

Chain of human ether-à-go-go-related gene (hERG) potassium channel (Q12809 whole entry, looked up): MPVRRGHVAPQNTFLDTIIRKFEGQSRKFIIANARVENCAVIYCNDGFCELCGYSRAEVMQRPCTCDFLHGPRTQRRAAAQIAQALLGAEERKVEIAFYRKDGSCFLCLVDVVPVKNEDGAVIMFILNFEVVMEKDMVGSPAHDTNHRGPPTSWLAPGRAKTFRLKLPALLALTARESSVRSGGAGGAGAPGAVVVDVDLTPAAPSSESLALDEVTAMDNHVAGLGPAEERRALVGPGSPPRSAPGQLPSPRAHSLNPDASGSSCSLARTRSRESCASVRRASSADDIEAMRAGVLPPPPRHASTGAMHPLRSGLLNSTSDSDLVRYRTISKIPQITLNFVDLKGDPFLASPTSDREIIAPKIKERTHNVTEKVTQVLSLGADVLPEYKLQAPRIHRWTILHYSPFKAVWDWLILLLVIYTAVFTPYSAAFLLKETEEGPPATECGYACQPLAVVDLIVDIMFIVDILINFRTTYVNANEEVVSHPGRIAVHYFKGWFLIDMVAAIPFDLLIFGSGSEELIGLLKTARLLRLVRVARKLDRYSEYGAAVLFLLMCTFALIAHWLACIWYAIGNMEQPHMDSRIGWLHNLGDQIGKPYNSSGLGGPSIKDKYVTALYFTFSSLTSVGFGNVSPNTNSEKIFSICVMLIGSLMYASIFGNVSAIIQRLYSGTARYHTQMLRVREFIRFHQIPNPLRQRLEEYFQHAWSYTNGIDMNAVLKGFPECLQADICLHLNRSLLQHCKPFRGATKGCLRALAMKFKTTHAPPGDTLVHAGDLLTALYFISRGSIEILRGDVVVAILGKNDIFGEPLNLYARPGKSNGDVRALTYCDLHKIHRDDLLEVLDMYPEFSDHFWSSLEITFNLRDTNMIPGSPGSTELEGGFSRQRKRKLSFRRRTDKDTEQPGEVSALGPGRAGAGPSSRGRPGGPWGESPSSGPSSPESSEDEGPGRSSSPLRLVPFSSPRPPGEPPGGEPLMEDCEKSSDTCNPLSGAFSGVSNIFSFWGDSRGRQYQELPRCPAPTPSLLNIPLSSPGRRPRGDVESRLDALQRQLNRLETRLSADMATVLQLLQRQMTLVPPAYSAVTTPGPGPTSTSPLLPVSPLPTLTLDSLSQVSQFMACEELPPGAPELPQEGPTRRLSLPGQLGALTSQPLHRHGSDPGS

| SMILES | hERG current change (%, negative = inhibition) at 10uM [%] |
| --- | --- |
| COc1ccccc1CNCc1ccc(OC)c(OC)c1OC.O=C(O)C(=O)O | -8 |
| CCCCN(CC)CCNC(=O)c1cc2c(-c3ccccc3F)nn(C)c2s1 | -66.7 |
| CN(C)CCCNCC(=O)Nc1ccc(Cl)cc1C(=O)c1ccccc1.O=C(O)C(=O)O | -69 |
| CCC(=O)NCCc1nc2cc(NC(=O)c3ccc(F)cc3)ccc2n1C | 1.29 |
| CSCCC(NC(=O)COc1ccccc1)C(=O)N1CC(C)CC(C)C1 (stereo not drawn) | -41.4 |
| CCCCC(=Nc1ccc(N)cc1)C1=C(O)C(C(=O)OC)C(C)(C)CC1=O (stereo not drawn) | -1.62 |
| Cc1cccc(OCC(=O)NNC(=O)c2cc3ccccc3oc2=O)c1 | -9.32 |
| Cc1cccc(N2CCN(C(=O)CC(NC(=O)c3ccccc3Cl)c3ccccc3)CC2)c1C (stereo not drawn) | -59.9 |
| CCN(CC)S(=O)(=O)c1cccc(C(=O)OCC(=O)Nc2ccccc2OC(F)F)c1 | -7.37 |
| O=C(/C=C/c1cccc([N+](=O)[O-])c1)NCc1cccnc1 | -14 |
| CNC(=O)/C(=C\c1ccc2c(c1)OCO2)NC(=O)c1ccc(Br)cc1 | -56.5 |
| COc1ccc(OC)c(N(CC(=O)Nc2ccccc2)S(=O)(=O)c2ccccc2)c1 | 6.01 |
| CSCCC(NC(=O)c1ccccc1Cl)C(=O)N1CCN(C(C)=O)CC1 (stereo not drawn) | -26.9 |
| O=[N+]([O-])c1cccnc1S(=O)(=O)c1ccccc1 | 15.9 |
| CN1C2CCC1CC(N(CCc1ccccc1)C(=O)c1ccc(Cl)cc1)C2.Cl (stereo not drawn) | -83.2 |
| COc1cc(OC)c2ccc(=O)oc2c1C(CCN1CCCC1)c1ccc2c(c1)OCO2 (stereo not drawn) | -56.7 |
| Cc1cc(C)n2nc(SCC(=O)Nc3ccccc3)nc2n1 | -4.16 |
| CN(C)S(=O)(=O)c1ccc(Cl)c(NC(=O)CN2C(=O)NC3(CCc4ccccc43)C2=O)c1 (stereo not drawn) | -18 |
| CC(NC(=O)COC(=O)CNC(=O)C1CCCCC1)c1ccccc1 (stereo not drawn) | -3.81 |
| COc1ccc(NC(=O)CCCN(C)S(=O)(=O)c2ccc(C)cc2)cc1 | -26.8 |
| Cc1ccc(NC(=O)COC(=O)[C@H](C)NC(N)=O)c(C)c1 | 15.1 |
| CCCCN(C)C(=O)c1nc2ccccn2c1CN1CCN(C/C=C/c2ccccc2)CC1 | -83.9 |
| O=C(N/N=C/c1ccc([N+](=O)[O-])cc1)c1c[nH]c2ccccc12 | 19.1 |
| CN(CC1CCOCC1)C(=O)CC1C(=O)NCCN1Cc1ccc(Cl)c(F)c1 (stereo not drawn) | 10.4 |

| SMILES | hERG current change (%, negative = inhibition) at 10uM [%] |
| --- | --- |
| CCOc1ccc(NS(=O)(=O)c2ccc(C(=O)NCC3(N(C)C)CCCCC3)cc2)cc1 | -8.13 |
| COc1ccc(C(=O)N(CCc2ccccc2)Cc2cccs2)c(OC)c1 | -15.9 |
| O=[N+]([O-])c1ccc(CN2CCN(c3ccccc3)CC2)o1 | 9.7 |
| COc1ccc(N(CC(=O)NCc2cccs2)S(=O)(=O)c2ccc(F)cc2)cc1 | -0.742 |
| CC1CCC(C(C)C)C(OC(=O)COC(=O)c2cc(O)ccc2N)C1 (stereo not drawn) | 12.9 |
| O=C(CN1C(=O)c2ccccc2S1(=O)=O)N1CCN(c2ccc(F)cc2)CC1 | -7.37 |
| CCc1nc(N2CCN(C(=O)c3ccco3)CC2)c(C#N)c2c1COC(C)(C)C2 | -52.1 |
| O=C(N/N=C/c1coc2ccccc2c1=O)c1ccccc1 | 10.6 |
| O=C(c1ccc(-n2cncn2)c([N+](=O)[O-])c1)N1CCN(S(=O)(=O)c2c(F)cccc2F)CC1 | -56.8 |
| COc1ccc(NC(=O)CN2CCN(CC#N)CC2)cc1 | -75.6 |
| COC(=O)c1ccc(Cn2c(CN3CCOCC3)nc3ccccc3c2=O)o1 | -5.56 |
| COc1cc(NC(=O)C2=C(C)OCCS2)c(Cl)cc1C(=O)NCCN(C)C | -3.65 |
| CCOc1ccc(N/C(N)=N/c2nc(C)cc(C)n2)cc1 | -46.5 |
| S=c1nc(-c2ccccc2)n(CCN2CCOCC2)c2c1CCCC2 | -13.4 |
| CCOC(=O)c1c(NC(=O)Cn2cnc3scc(-c4ccc(C)cc4)c3c2=O)sc(C)c1C | -14.5 |
| O=C(Nc1ccc(N2CCN(Cc3ccccc3)CC2)cc1)c1cccnc1 | -14.4 |
| CCOC(=O)N1CCN(Cc2nc3c(c(=O)[nH]c(=O)n3C)n2CCCc2ccccc2)CC1 | -37.5 |
| Cn1nccc1C(=O)Nc1ccc(OC(=O)c2ccnn2C)cc1 | -6.68 |
| COc1ccc2c(c1)[nH]c1c(Cl)ncnc12 | 3.14 |
| CCCOc1ccccc1C1NC(=O)NC(C)=C1C(=O)OCc1ccccc1 (stereo not drawn) | 6.23 |
| CCN1CCN(C(=O)c2ccc(COc3cccc(Cl)c3)o2)CC1 | -23.7 |
| CCN1CCN(C(=O)CCN2C(=O)c3ccccc3C2=O)CC1 | -1.77 |
| N#CCN1CCN(CC(=O)Nc2ccc(OCc3ccccc3)cc2)CC1 | -4.27 |
| O=C(Nc1ccccc1)C1CCCN(C(=O)c2ccc(Cl)cc2)C1 (stereo not drawn) | -9.92 |

| SMILES | hERG current change (%, negative = inhibition) at 10uM [%] |
| --- | --- |
| O=c1[nH]cccc1-c1nc2ccccc2n1Cc1ccc(F)cc1 | -22.5 |
| Cc1cc(Nc2c(C)cccc2C)n2nc(C)nc2n1 | 3.66 |
| Cc1ccc(-c2nn(-c3cc(Cl)ccc3[N+](=O)[O-])c(=O)c3ccccc23)cc1 | -22.1 |
| COc1cc(OC)c(C2N(c3ccccn3)C(=O)C3CCCN32)cc1OC (stereo not drawn) | 13.8 |
| Cc1ccc(S(=O)(=O)Nc2c(NC3CCCCC3)c3ccccc3oc2=O)c(C)c1 | -19.6 |
| CC1(C)CC(=O)C(Sc2ccccc2[N+](=O)[O-])=C(O)C1 | 4.99 |
| CCOC(=O)N1CCN(C(=O)COc2cccc3c2CCN(Cc2ccc(F)cc2)C3=O)CC1 | -61 |
| CCOc1cc(/C=C(/C#N)c2nc3ccccc3[nH]2)ccc1OCc1ccc(C(=O)O)o1 | 3.75 |
| S=c1[nH]nc(-c2ccco2)n1/N=C/C=C/c1ccco1 | 13.7 |
| O=C(NC1Cc2ccccc2C1)c1cc(COc2ccc(F)cc2Cl)on1 | 13.3 |
| COC(=O)c1oc2ccc(Br)cc2c1NC(=O)CCCN1C(=O)c2ccccc2C1=O | 17.1 |
| COc1c(C)cc(C(=O)C2CCCN(Cc3cnc(C)s3)C2)cc1C (stereo not drawn) | -7.68 |
| Cc1cc(C)nc(N/N=C/c2c(CO)cnc(C)c2O)n1 | -10.7 |
| CCN(CC)S(=O)(=O)c1ccc2[nH]c(=O)cc(C(=O)NCC3CCCO3)c2c1 (stereo not drawn) | -10.3 |
| Br.CCCCCCC1CC(CSC(=N)N)OC1=O (stereo not drawn) | -52.1 |
| Cc1ccc(Cn2c(SCC(=O)NCC3CCCO3)nc3c2c(=O)n(C)c(=O)n3C)cc1 (stereo not drawn) | -28.4 |
| COc1cc2c(cc1NC(=O)CSc1nc3ccc(C)cc3[nH]1)oc1ccccc12 | 7.65 |
| Cc1ccc(C)c(S(=O)(=O)N2CCN(CC(=O)NC(=O)NCc3ccco3)CC2)c1 | -24.5 |
| O=C1CNC(=S)N1C(CO)c1ccccc1 (stereo not drawn) | 22.2 |
| COc1cc(CN2CCCCC2)ccc1OCc1ccccc1.O=C(O)C(=O)O | -35.1 |
| Cc1cc(Cl)ccc1NC(=O)CSc1nnc(-c2ccncc2)n1Cc1ccco1 | -52.8 |
| Cc1cc(C)n2c(Br)c(CSc3nc4ccccc4o3)nc2n1 | -63.9 |
| CN(CC(=O)O/N=C(\N)c1cccc([N+](=O)[O-])c1)S(=O)(=O)c1ccccc1 | -24.4 |
| O=S(=O)(c1ccccc1)c1nc(-c2ccc(F)cc2)oc1NCC1CCCO1 (stereo not drawn) | -34.6 |

| SMILES | hERG current change (%, negative = inhibition) at 10uM [%] |
| --- | --- |
| CSc1ccc(/C=C/C(=O)NC23CC4CC(CC(C4)C2)C3)cc1 | 14.6 |
| C=CCOC(=O)C1=C[C@@H](c2cn(C(C)=O)c3ccccc23)C[C@@H](OCc2ccc(CO)cc2)O1 | -93.5 |
| CCN(c1ccc(F)cc1)S(=O)(=O)c1cccc2nsnc12 | 2.4 |
| CCOc1ccc(N2CC(C(=O)N3CCCc4ccccc43)CC2=O)cc1 (stereo not drawn) | -62.6 |
| C[N+]1=C(/C=C/Nc2ccccc2)C(C)(C)c2ccccc21.[O-][Cl+3]([O-])([O-])[O-] | -81.8 |
| Cc1cc(C)cc(C(=O)NC(CC(N)=O)c2ccc(NC3CCCC3)c([N+](=O)[O-])c2)c1 (stereo not drawn) | 13.2 |
| Cc1ccc(CC2C(=O)N(c3cc(Cl)ccn3)C(=O)C2C)cc1 (stereo not drawn) | -9.63 |
| O=C(COC(=O)C12CC3CC(CC(Cl)(C3)C1)C2)Nc1ccc2[nH]c(=O)[nH]c2c1 | 11.5 |
| CC(CC(=O)N1CCN(c2ccc(C(F)(F)F)cn2)CC1)n1ccnc1 (stereo not drawn) | -66.2 |
| COc1ccc(NC2=CC(=O)CC(C)(C)C2)cc1 | 7.6 |
| CCOC(=O)c1cnc2c(cnn2C)c1NCCCn1ccnc1 | -35.9 |
| COc1ccc2nc(NS(=O)(=O)c3ccc(NC(C)=O)cc3)sc2c1 | 14 |
| COc1ccccc1-c1c(C)nn2c(N3CCN(c4ccccc4OC)CC3)cc(C)nc12 | 3.75 |
| O=C(c1ccccc1)N1CCN(Cc2ccc3c(c2)OCO3)CC1 | 11.5 |
| O=C(Nc1cccc(F)c1)NC1CCN(Cc2ccccc2)CC1 | -56.4 |
| COc1cccc(N2CCN(S(=O)(=O)c3ccc4c(c3)CC(C)N4C(=O)C3CC3)CC2)c1 (stereo not drawn) | 17.8 |
| Cc1ccc(C(=O)N2CCCC(Nc3ccc(C)c(C)c3)C2)c(=O)[nH]1 (stereo not drawn) | -50.3 |
| CN1C(=O)N(C)c2ccc(Br)c3cccc1c23 | 23.5 |
| O=C1CCCc2c1cc(C(=O)O)c(=O)n2-c1ccccc1 | 13.9 |
| CCCCOc1ccc(C(=O)NCC(=O)N(C)CC(=O)Nc2ccc(N3CCOCC3)cc2)cc1 | -27.4 |
| COc1ccc(NC(=O)CSCC(=O)Nc2ccccc2N2CCCC2)cc1 | -7.76 |
| COc1ccc(CNC(=O)CN2CCN(c3ccccc3)CC2)cc1 | 3.65 |
| Cc1ccc(CNC(=O)c2cc3c(-c4ccc(Cl)cc4)nn(C)c3s2)o1 | -8.27 |
| O=C1CCc2cc(S(=O)(=O)NCCCC(=O)N3CCN(Cc4ccc5c(c4)OCO5)CC3)ccc2N1 | -0.149 |
